# Assay results as given in PubChem BioAssay (NCATS).
# Results filed as inconclusive are left out. Unmarked numbers belong to inactive results. Active and inactive are the calls of the source. Unless noted, calls come from the whole dose curve; as a rule, active = well fitted curve in the direction sought with a large enough effect; inconclusive = small, poorly fitted or top-dose-only effect, or another doubt; inactive = no such curve, though single readings can be large; an effect the other way counts as inactive or inconclusive.
# Biological target: Calcium and integrin-binding protein 1 (Homo sapiens) (UniProt Q99828)
# Test: Primary qHTS for Identification of Calcium Integrin Binding Protein 1 (CIB1) Competitor (AID 1508620);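 note: GST tagged CIB1 binding a fluorescein labelled alphaIIb integrin peptide tracer; top concentration of the series differs between compounds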
# Conditions: CIB1-GST / FITC-alphaIIb peptide fluorescence polarization; series mostly up to 114 µM; activity change, negative = inhibition: at the top concentration
# Procedure, shortened: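 Fluorescence polarization competition: GST-tagged CIB1 (1 uM final) preincubated with compound 15 min at room temperature, then FITC-labelled alphaIIb peptide (100 nM final) added. After 15 min at room temperature, polarization read at Ex 480/Em 540.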
# % is set by controls: 0 for no effect and ±100 for the full control effect.
# Calcium and integrin-binding protein 1 (Homo sapiens), sequence (Q99828 whole entry, looked up): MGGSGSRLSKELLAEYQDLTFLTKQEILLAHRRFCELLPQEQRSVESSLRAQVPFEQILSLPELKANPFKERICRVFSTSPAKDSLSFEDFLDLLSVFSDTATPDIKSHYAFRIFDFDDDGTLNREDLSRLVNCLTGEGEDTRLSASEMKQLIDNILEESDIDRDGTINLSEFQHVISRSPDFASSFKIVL
Compound,"activity change, negative = inhibition",Potency
OCCCCC#Cc1cncc(OC[C@@H]2CCN2)c1,1.94%,–
CC(N)Cc1c[nH]c2ccccc12 (configuration not stated),3.09%,–
Cc1cc(C(=O)CN2CCCC2)c(C)n1-c1ccc(F)cc1,–,inactive
CCCCCCn1c(=O)c(C(=O)Nc2ccc(C(=O)OCCC)cc2)c(O)c2ccccc21,-0.851% [at 30.2 µM],–
CC(C)(C)c1cc(C(C)(C)C)c2c(c1)C(O)(C(F)(F)F)C(=O)O2 (configuration not stated),-13.3%,–
COc1ccccc1CN[C@H]1C2CCN(CC2)[C@H]1C(c1ccccc1)c1ccccc1,-1.46%,–
Cn1ncnc1COc1nn2c(-c3c(F)cccc3F)nnc2cc1C1CCC1,0.97%,–
Cc1cn(C[C@H](N)C(=O)O)c(=O)n(Cc2cc(-c3ccccc3)sc2C(=O)O)c1=O,-2%,–
Clc1ccc(OCC2=NCCN2)cc1Cl,-6.86%,–

# Test system: not listed separately
# Test: Primary qHTS for small molecule stabilizers of the endoplasmic reticulum resident proteome: Secreted ER Calcium Modulated Protein (SERCaMP) assay (AID 1508630)
# Conditions: SH-SY5Y GLuc-SERCaMP (Gaussia luciferase released on ER calcium loss) secretion, thapsigargin, luminescence; series mostly up to 38.4 µM; activity change, negative = inhibition: at the top concentration
# Procedure, shortened: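 The SH-SY5Y reporter protocol was run at 3 concentrations up to 38.3 uM (primary) or 11 concentrations (follow-up): 16 h compound, 100 nM thapsigargin for 4 h, then extracellular luciferase luminescence.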
Compound,"activity change, negative = inhibition",outcome
COc1ccc2c(c1)/C(=C/c1cnc[nH]1)C(=O)N2,84.5%,–
O=C1OC2(c3cc(Br)c(O)cc3Oc3c2cc(Br)c(O)[c]3[Hg])c2ccccc21 (configuration not stated),-27.4% [at 13 µM],–
c1ccc2c(c1)[I+]c1ccccc1-2,–,inactive
CCNC(=O)[C@H]1O[C@@H](n2cnc3c(N)ncnc32)[C@H](O)[C@@H]1O,–,inactive
CC1(C)S[C@@H]2[C@H](N)C(=O)N2[C@H]1C(=O)O,-6.26%,–
CN(N=O)c1ccc(O)c(O)c1,-25%,–
CN(N=O)c1cc(O)ccc1O,93.7%,–
Ic1ccccc1CNC1C2CCN(CC2)C1C(c1ccccc1)c1ccccc1 (configuration not stated),198%,–
Cc1cccc(C(C)c2cnc[nH]2)c1C (configuration not stated),0.472%,–
C=CCN1CC[C@]23c4c5ccc(O)c4O[C@@H]2/C(=N/N=C2\CC[C@@]4(O)C6Cc7ccc(O)c8c7[C@@]4(CCN6CC=C)[C@@H]2O8)CC[C@@]3(O)C1C5,157%,–

# Biological target: Cytochrome P450 2D6 (Homo sapiens) (UniProt P10635)
# Test: Cytochrome P450 family 2 subfamily D member 6 (CYP2D6) small molecule antagonists: luciferase biochemical (cell-free) qHTS assay (AID 1645840; active = well fitted curve in the direction sought with a large enough effect in the repeat runs; an effect the other way counts as inactive or inconclusive; note: nearly all actives have a fitted effect of over 55% in size; note: potency is the fitted concentration of half-maximal effect)
# Conditions: P450-Glo CYP2D6 enzyme, luciferin luminescence, 1 h; series mostly up to 57.4 µM; activity change, negative = inhibition: at the top concentration
# Procedure, shortened: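 P450-Glo CYP2D6 system: proluciferin substrate converted by enzyme to luciferin, read by luminescence proportional to activity. Enzyme-substrate mix with compound 10 min at room temperature, then NADPH regeneration 1 h before detection reagent.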
# Cytochrome P450 2D6 (Homo sapiens), sequence (P10635 whole entry, looked up): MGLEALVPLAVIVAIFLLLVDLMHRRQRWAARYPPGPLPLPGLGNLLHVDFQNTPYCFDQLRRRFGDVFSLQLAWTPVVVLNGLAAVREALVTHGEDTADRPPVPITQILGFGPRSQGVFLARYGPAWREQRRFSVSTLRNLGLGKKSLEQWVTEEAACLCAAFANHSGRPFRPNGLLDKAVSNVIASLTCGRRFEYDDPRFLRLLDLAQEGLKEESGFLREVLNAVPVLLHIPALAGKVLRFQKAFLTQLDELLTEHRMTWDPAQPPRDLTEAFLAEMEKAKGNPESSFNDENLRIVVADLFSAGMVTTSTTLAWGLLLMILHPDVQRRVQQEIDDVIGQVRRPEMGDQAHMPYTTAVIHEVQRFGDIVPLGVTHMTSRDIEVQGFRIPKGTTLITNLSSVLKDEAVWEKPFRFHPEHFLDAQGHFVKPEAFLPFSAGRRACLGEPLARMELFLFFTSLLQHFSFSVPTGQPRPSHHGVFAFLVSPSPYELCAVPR
Compound,"activity change, negative = inhibition [%]",Potency
CCNCC(O)c1cccc(O)c1 (configuration not stated),2.02,–
OCCCCC#Cc1cncc(OC[C@@H]2CCN2)c1,-1.34,–
CCCC(C)C1(CC)C(=O)NC(=O)NC1=O (configuration not stated),8.61,–
COCC(C)N(C(=O)CCl)c1c(C)csc1C (configuration not stated),6.91,–
C#CC(C)(O)CC (configuration not stated),4.92,–
CC1CCC(C(C)C)C(OC(=O)c2ccccc2N)C1 (configuration not stated),2.06,–
CC(N)Cc1c[nH]c2ccccc12 (configuration not stated),–,23.9 µM (active)
CCCCNCC(O)c1ccc(O)cc1 (configuration not stated),–,9.52 µM (active)
Cc1cc(C(=O)CN2CCCC2)c(C)n1-c1ccc(F)cc1,–,0.952 µM (active)
CCCCCCn1c(=O)c(C(=O)Nc2ccc(C(=O)OCCC)cc2)c(O)c2ccccc21,17.6,–
CC(C)(C)c1cc(C(C)(C)C)c2c(c1)C(O)(C(F)(F)F)C(=O)O2 (configuration not stated),14.7,–
ClC1C(Cl)C(Cl)C(Cl)C(Cl)C1Cl (configuration not stated),4.93,–
COc1ccccc1CN[C@H]1C2CCN(CC2)[C@H]1C(c1ccccc1)c1ccccc1,–,0.19 µM (active)
Cn1ncnc1COc1nn2c(-c3c(F)cccc3F)nnc2cc1C1CCC1,1.62,–
O=C(NC(=O)c1c(F)cccc1F)Nc1ccc(Cl)c(Oc2ncc(C(F)(F)F)cc2Cl)c1,–,1.51 µM (active)
CCCCCCCCOC(=O)c1ccccc1C(=O)OCCCCCCCC,10.3,–
O=[N+]([O-])c1cc(I)c(O)c(I)c1,-2.41,–
CCNC(C)Cc1cccc(C(F)(F)F)c1 (configuration not stated),–,3.79 µM (active)
Cc1cn(C[C@H](N)C(=O)O)c(=O)n(Cc2cc(-c3ccccc3)sc2C(=O)O)c1=O,0.347,–
NCC(O)c1cccc(O)c1 (configuration not stated),7.16,–
O=[N+]([O-])C(Br)(CO)CO,-14.9,–
Clc1ccc(OCC2=NCCN2)cc1Cl,–,8.49 µM (active)
CCOC(=O)c1ccccc1C(=O)OCC,6.23,–
